Laboratory results as given in PubChem BioAssay (EPA / NIEHS).
Some structures have more than one record in an assay (separate samples or runs), and their calls can disagree. Calls of active or inactive are those of the source. The calls were made as follows: active = hit-call score of the fitted dose curve at least 0.9, where 1 is the maximum; inactive = score below 0.9.

Read-out: Human Leukocyte Antigen - DR isotype (HLADR), HLA-DRA (gene 3122)
Experiment: BSK_3C_HLADR: BioMAP Diversity Plus: 3C Assay for Human Leukocyte Antigen - DR isotype (HLADR) Biomarker Activity (AID 2283019)
Conditions: primary human endothelial cells (HUVEC); actives raise or lower the signal
Method: BSK_3C is a cell-based, multiplexed-readout assay that uses umbilical vein endothelium, a human vascular primary cell, with measurements taken at 24 hours after chemical dosing in a 96-well plate.BSK_3C_HLADR is an assay component measured in the BSK_3C assay. It measures HLA-DR antibody related to regulation of gene expression using ELISA technology.Data from the assay component BSK_3C_HLADR was analyzed into 1 assay endpoint. This assay endpoint, BSK_3C_HLADR, was analyzed with bidirectional fitting relative to DMSO as the negative control and baseline of activity. Using a type of binding reporter, gain or loss-of-signal activity can be used to understand changes in the signaling as they relate to the gene HLA-DRA. Furthermore, this assay endpoint can be referred to as a primary readout, because this assay has produced multiple assay endpoints where this one serves a signaling function. To generalize the intended target to other relatable targets, this assay endpoint is annotated to the cell adhesion molecules intended target family, where the subfamily is MHC Class II.
The levels of cell surface (or secreted, indicated by the prefix "s") biomarker endpoints were measured by ELISA. Overt cytotoxicity to cells in confluent adherent cultures (all systems other than the BT system) was assessed by measuring total protein levels using sulforhodamine B (SRB) staining in parallel cultures at the time of biomarker measurements, indicated as SRB endpoints. For proliferation assays for adherent cell types, individual cell types are cultured at sub-confluence and relative cell numbers quantified by SRB staining at time points optimized for each system (48 h: 3C and CASM3C systems; 72 h: BT and HDF3CGF systems; 96 h: SAg system). SRB was performed by staining cells with 0.1% SRB after fixation with 10% TCA and reading wells at 560 nm.Viability and proliferation of PBMC (T cells) was quantified by Alamar Blue reduction for the SAg and BT systems. For PBMC viability (referred to as PBMC Cytotoxicity within the assay endpoint names), cells were plated (75,000/well in a 96-well plate) and then chemical samples added for 1 h before addition of activators, SEB and TSST-1 (20 ng/mL final concentration each). Cells were incubated for 90 h. Then, Alamar Blue (20 uL/well) (Invitrogen, Cat DAL1100) was added for 6 h, and the plates were read with a fluorescence microplate reader at 546/580 nm (excitation/emission). For PBMC proliferation, cells were plated and activated as above but incubated for only 16 h prior to addition of Alamar Blue. Plates were read after 6 h.

Structure (SMILES)	outcome	AC50
OC(O)(C(F)C(O)(O)C(F)(F)F)C(F)(F)F	inactive	17.6 µM (active)
CCCCCCCC1CCC(=O)O1 (stereo not given)	inactive	–
CC[C@H](C)C(=O)O[C@H]1C[C@H](O)C=C2C=C[C@H](C)[C@H](CC[C@@H](O)C[C@@H](O)CC(=O)O)[C@H]21	inactive	–
NCC(F)(F)C(F)(F)C(F)(F)C(F)(F)F	inactive	–
CNC(C)=O	inactive	–
CCCCCCCCCCCCCCCCOS(=O)(=O)O	inactive	–
O=C(O)c1cccc(C(=O)O)c1	inactive	–
Nc1ccn([C@@H]2O[C@H](CO)[C@@H](O)[C@@H]2O)c(=O)n1	inactive	–
OC[C@H]1O[C@@H]2O[C@H]3[C@H](O)[C@@H](O)[C@@H](O[C@H]4[C@H](O)[C@@H](O)[C@@H](O[C@H]5[C@H](O)[C@@H](O)[C@@H](O[C@H]6[C@H](O)[C@@H](O)[C@@H](O[C@H]7[C@H](O)[C@@H](O)[C@@H](O[C@H]1[C@H](O)[C@H]2O)O[C@@H]7CO)O[C@@H]6CO)O[C@@H]5CO)O[C@@H]4CO)O[C@@H]3CO	inactive	–
OC[C@H]1O[C@@](CO)(O[C@H]2O[C@H](CO)[C@@H](O)[C@H](O)[C@H]2O)[C@@H](O)[C@@H]1O	inactive	–
O=C(Cl)C(F)(F)C(F)(F)C(F)(F)C(=O)Cl	inactive	–
CCCc1ccccc1	inactive	–
O=C(O)c1ccc2c(c1)nc(C(=O)NC1CCN(C3CC3)CC1)n2Cc1cc(-c2ccc(Cl)s2)on1	–	1.6 µM (active)
CCc1ccc(O)c(C(C)(C)C)c1	–	30.9 µM (active)
NNC(=O)c1ccncc1	inactive	–
C[C@]12C=CC(=O)C=C1CC[C@H]1[C@@H]3C[C@@H](O)[C@](O)(C(=O)CO)[C@@]3(C)C[C@H](O)[C@@]12F	inactive	–
CCc1cccc(CC)c1N	inactive	–
FC(F)(F)COC(OCC(F)(F)F)OCC(F)(F)F	inactive	–
CCCCCCOC(=O)CC(CC(=O)OCCCCCC)(OC(=O)CCC)C(=O)OCCCCCC	inactive	–
C=CN1CCCC1=O	inactive	–

Structure (SMILES)	outcome	AC50
O=S1(=O)CCCO1	inactive	–
CC(C)c1nnc2ccc(-c3ocnc3-c3cc(F)ccc3F)cn12	–	0.833 µM (active)
OCc1ccccc1	inactive	–
C[C@@H](Oc1ccc(CNC(=O)c2cccnc2Oc2ccc3c(c2)OCO3)c(F)c1)C(=O)O	inactive	–
CCCCN1C(=O)[C@@H]([C@H](O)C2CCCCC2)NC(=O)C12CCN(Cc1ccc(Oc3ccc(C(=O)O)cc3)cc1)CC2	–	32.1 µM (active)
S=P(N1CC1)(N1CC1)N1CC1	inactive	–
NC(N)=O	inactive	–
O=C(NO)C1(NS(=O)(=O)c2ccc(Oc3ccc(F)cc3)cc2)CCOCC1	inactive	–
OCc1c[nH]c2ccccc12	–	9.29 µM (active)
C=CCc1cc(S(=O)(=O)c2ccc(O)c(CC=C)c2)ccc1O	–	16.3 µM (active)
c1ccc(C(O[C@@H]2CCCN(CCc3ccc4c(c3)OCO4)C2)c2ccccc2)cc1	–	30.8 µM (active)
CCOc1ccc2[nH]cc(C(=O)NCc3ccccc3)c(=O)c2n1	inactive	–
CCCCCCCCN(C)C	inactive	–
O=S(=O)(O)c1ccc(N=Nc2c(O)ccc3cc(S(=O)(=O)O)ccc23)cc1	inactive	–
OC(CCl)CCl	inactive	–
CC1(C)C(=O)N(Cl)C(=O)N1Cl	inactive	–
OCCNCCO	inactive	–
CCCCCCCCCC	inactive	–
OCCOCCOCCO	inactive	–
